{
  "source": "ChEMBL document CHEMBL3988442",
  "about": "“University of Dundee, Small-Polar-MMV Screening Library” (2021)",
  "data": [
    {"molecular_target": "T1, Arginase-2, mitochondrial (Homo sapiens) (UniProt P78540)", "T1 sequence (whole entry)": "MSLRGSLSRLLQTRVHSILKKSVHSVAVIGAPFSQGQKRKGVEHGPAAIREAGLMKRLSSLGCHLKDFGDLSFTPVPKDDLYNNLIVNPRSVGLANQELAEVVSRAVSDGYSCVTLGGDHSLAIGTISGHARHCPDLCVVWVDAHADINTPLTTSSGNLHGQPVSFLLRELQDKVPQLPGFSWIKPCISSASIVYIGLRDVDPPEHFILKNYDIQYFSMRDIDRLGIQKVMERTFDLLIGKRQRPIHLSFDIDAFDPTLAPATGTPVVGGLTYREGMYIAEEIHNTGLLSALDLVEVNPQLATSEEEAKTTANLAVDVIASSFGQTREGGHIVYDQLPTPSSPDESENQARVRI", "assay": "in vitro enzyme assay to detect the production of urea directly proportional to the activity of Arginase II", "type": "functional", "design": "scale not given: in the data most compounds retested in dose-response had high values", "conditions": "33.3 µM", "units": {"Percent Effect": "%"}, "values": [
      {"smiles": "CCc1noc(C(C)N2CCN(Cc3nnc(C4CC4)o3)CC2)n1", "note": "(stereo not drawn)", "Percent Effect": -1.77},
      {"smiles": "CN(C)CCN1CCCC12CCN(C(=O)c1cnccn1)CC2", "Percent Effect": 4.57},
      {"smiles": "CC(C)(C)c1n[nH]c(C2CN(C(=O)CCc3cscn3)CCO2)n1", "note": "(stereo not drawn)", "Percent Effect": 5.33},
      {"smiles": "Cc1nn2cccnc2c1C(=O)N1CCCC(n2ccnc2)C1", "note": "(stereo not drawn)", "Percent Effect": 0},
      {"smiles": "Cc1ccc2oc(C(=O)N3CCCC(c4noc(C)n4)C3)cc2n1", "note": "(stereo not drawn)", "Percent Effect": 4.51},
      {"smiles": "CN1CC(c2ccccc2)CC12CCN(C(=O)c1c(Cl)cnn1C)CC2", "note": "(stereo not drawn)", "Percent Effect": 10.8},
      {"smiles": "O=C(NCC1CC1)C1CCC2(CCN(C(=O)c3ccccn3)CC2)O1", "note": "(stereo not drawn)", "Percent Effect": 2.74},
      {"smiles": "CC(C)CN1CCN(C(=O)NCc2cccnc2-n2cccn2)CC1", "Percent Effect": -2.22},
      {"smiles": "Fc1ccc(-c2n[nH]cc2-c2ccnc(NCCN3CCCC3)n2)cc1", "Percent Effect": -7.98},
      {"smiles": "NCc1cn(-c2ccccc2C(=O)NCc2ccccc2)cn1", "Percent Effect": 1.33},
      {"smiles": "CC(C)CCC(=O)NC(C)c1nnc2n1CCCCC2", "note": "(stereo not drawn)", "Percent Effect": -0.205},
      {"smiles": "CC(=O)N1CCCC1c1cc(N2CCN(C3CCCC3)CC2)cc(C)n1", "note": "(stereo not drawn)", "Percent Effect": 1.33},
      {"smiles": "O=C1CCC(C(=O)NCc2nn(-c3ccccc3)c3c2CCC3)CN1", "note": "(stereo not drawn)", "Percent Effect": -2.46},
      {"smiles": "COc1ccc(CNCc2ccc(N3CCCCC3)nc2)cc1OC", "Percent Effect": 2.87},
      {"smiles": "CN1CC(=O)N(c2cnn(C)c2)CC12CCN(C(=O)c1ccsc1)C2", "note": "(stereo not drawn)", "Percent Effect": 2.43},
      {"smiles": "CCN(C)c1ncnc2c1CCN(Cc1ccc(OC)cc1)CC2", "Percent Effect": 2.43},
      {"smiles": "CCOc1ncccc1CNC(=O)Nc1ccc(N(C)C)nc1", "Percent Effect": -2.66},
      {"smiles": "Cc1nc(C)n(CC2CN(CCOCC(F)(F)F)CCO2)n1", "note": "(stereo not drawn)", "Percent Effect": 2.22},
      {"smiles": "CN(CCNC(=O)c1scnc1Cl)c1ccccc1", "Percent Effect": 3.99},
      {"smiles": "Cc1[nH]ncc1C(=O)N1CCN(CC(O)C(C)(C)C)CC1", "note": "(stereo not drawn)", "Percent Effect": -2.46},
      {"smiles": "CCn1ccnc1CNCC1CCCN1c1cc(NC)ncn1", "note": "(stereo not drawn)", "Percent Effect": 2.66},
      {"smiles": "Cc1[nH]c2ccccc2c1-c1ccnc(NCCN2CCOCC2)n1", "Percent Effect": -7.54},
      {"smiles": "COc1cc(S(=O)(=O)N2CCCc3ccccc32)cc(C(=O)O)c1OC", "Percent Effect": -3.99},
      {"smiles": "CN(C)C[C@H]1OC[C@@H]2CCN(S(=O)(=O)c3cccs3)C[C@@H]21", "Percent Effect": -2.43},
      {"smiles": "COc1ccc(OC)c(C2CCN(Cc3nc(C)n4ccccc34)C2)c1", "note": "(stereo not drawn)", "Percent Effect": 17.1},
      {"smiles": "Cc1cccc(C(=O)N2C[C@@H](OCc3cccnc3)[C@H]3OCCC[C@@H]32)n1", "Percent Effect": -4.45},
      {"smiles": "Cc1ccc(Cl)cc1N1CCC(CNC(=O)CCn2ccnn2)C1", "note": "(stereo not drawn)", "Percent Effect": 8.61},
      {"smiles": "CC(C(=O)N1CCCC1)N1CCC(c2nccn2CC2CCC2)CC1", "note": "(stereo not drawn)", "Percent Effect": 0.35},
      {"smiles": "O=C(CSc1ccc(F)c(F)c1)NS(=O)(=O)c1ccc2c(c1)OCCO2", "Percent Effect": 1.23},
      {"smiles": "CCCc1cc(C(=O)N2CCOC(c3nc(-c4cccs4)no3)C2)no1", "note": "(stereo not drawn)", "Percent Effect": 2.21},
      {"smiles": "O=C(Nc1ccccc1)C1=CC2(CCNCC2)c2ccccc21", "Percent Effect": 3.2},
      {"smiles": "CCCn1nc2c(cc1=O)CN(CC(=O)Nc1ccncc1)CC2", "Percent Effect": 2.25},
      {"smiles": "c1ccc(CNC2CCc3ncnn3C2)nc1", "note": "(stereo not drawn)", "Percent Effect": 1.23},
      {"smiles": "Cc1n[nH]c(=O)c2c(NC(=O)CN3CCCC(C(F)(F)F)C3)oc(C)c12", "note": "(stereo not drawn)", "Percent Effect": 0},
      {"smiles": "CCn1c(C)cc(C(=O)N2CCCC(n3nc(C)nc3C)C2)c1C", "note": "(stereo not drawn)", "Percent Effect": -0.41},
      {"smiles": "N#Cc1ccccc1OCCN1CCn2c(nnc2C2CC2)C1", "Percent Effect": -0.444},
      {"smiles": "O=C(NCCC1=CCCCC1)C1CCN(c2ccc3nncn3n2)CC1", "Percent Effect": -2.45},
      {"smiles": "c1ccc(-c2cnc(CNC3CCCN(c4cccnn4)C3)o2)cc1", "note": "(stereo not drawn)", "Percent Effect": 1.23},
      {"smiles": "COc1ccc(C(=O)N2CC[C@H](CO)[C@H](O)C2)c(C)c1", "Percent Effect": 16.4}
    ]},
    {"molecular_target": "T2, Proteasome subunit beta (Trypanosoma cruzi) (UniProt O96673)", "T2 sequence (whole entry)": "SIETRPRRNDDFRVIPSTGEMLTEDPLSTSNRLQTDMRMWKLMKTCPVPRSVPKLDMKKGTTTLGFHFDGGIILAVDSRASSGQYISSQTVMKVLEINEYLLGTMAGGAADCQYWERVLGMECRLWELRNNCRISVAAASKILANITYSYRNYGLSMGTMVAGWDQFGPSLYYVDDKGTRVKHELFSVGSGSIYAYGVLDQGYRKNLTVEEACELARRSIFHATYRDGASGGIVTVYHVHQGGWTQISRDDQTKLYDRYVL", "assay": "Trypanosoma cruzi proteasome chymotrypsin-like activity (TcProtChymo) assay.", "type": "functional", "design": "scale not given: in the data most compounds retested in dose-response had high values", "conditions": "9.37 µM", "units": {"Percent Effect": "%"}, "values": [
      {"smiles": "CCc1noc(C(C)N2CCN(Cc3nnc(C4CC4)o3)CC2)n1", "note": "(stereo not drawn)", "Percent Effect": -3.31},
      {"smiles": "CN(C)CCN1CCCC12CCN(C(=O)c1cnccn1)CC2", "Percent Effect": 3.69},
      {"smiles": "CC(C)(C)c1n[nH]c(C2CN(C(=O)CCc3cscn3)CCO2)n1", "note": "(stereo not drawn)", "Percent Effect": 0.597},
      {"smiles": "Cc1nn2cccnc2c1C(=O)N1CCCC(n2ccnc2)C1", "note": "(stereo not drawn)", "Percent Effect": 8.23},
      {"smiles": "Cc1ccc2oc(C(=O)N3CCCC(c4noc(C)n4)C3)cc2n1", "note": "(stereo not drawn)", "Percent Effect": 3.84},
      {"smiles": "CN1CC(c2ccccc2)CC12CCN(C(=O)c1c(Cl)cnn1C)CC2", "note": "(stereo not drawn)", "Percent Effect": 10.3},
      {"smiles": "O=C(NCC1CC1)C1CCC2(CCN(C(=O)c3ccccn3)CC2)O1", "note": "(stereo not drawn)", "Percent Effect": -2.66},
      {"smiles": "CC(C)CN1CCN(C(=O)NCc2cccnc2-n2cccn2)CC1", "Percent Effect": 10.4},
      {"smiles": "Fc1ccc(-c2n[nH]cc2-c2ccnc(NCCN3CCCC3)n2)cc1", "Percent Effect": 15.3},
      {"smiles": "NCc1cn(-c2ccccc2C(=O)NCc2ccccc2)cn1", "Percent Effect": 10.2},
      {"smiles": "CC(C)CCC(=O)NC(C)c1nnc2n1CCCCC2", "note": "(stereo not drawn)", "Percent Effect": 6.84},
      {"smiles": "CC(=O)N1CCCC1c1cc(N2CCN(C3CCCC3)CC2)cc(C)n1", "note": "(stereo not drawn)", "Percent Effect": 7.22},
      {"smiles": "O=C1CCC(C(=O)NCc2nn(-c3ccccc3)c3c2CCC3)CN1", "note": "(stereo not drawn)", "Percent Effect": 1.96},
      {"smiles": "COc1ccc(CNCc2ccc(N3CCCCC3)nc2)cc1OC", "Percent Effect": 8.62},
      {"smiles": "CN1CC(=O)N(c2cnn(C)c2)CC12CCN(C(=O)c1ccsc1)C2", "note": "(stereo not drawn)", "Percent Effect": 6.27},
      {"smiles": "CCN(C)c1ncnc2c1CCN(Cc1ccc(OC)cc1)CC2", "Percent Effect": 13.5},
      {"smiles": "CCOc1ncccc1CNC(=O)Nc1ccc(N(C)C)nc1", "Percent Effect": 15.3},
      {"smiles": "Cc1nc(C)n(CC2CN(CCOCC(F)(F)F)CCO2)n1", "note": "(stereo not drawn)", "Percent Effect": 0.594},
      {"smiles": "CN(CCNC(=O)c1scnc1Cl)c1ccccc1", "Percent Effect": 19.9},
      {"smiles": "Cc1[nH]ncc1C(=O)N1CCN(CC(O)C(C)(C)C)CC1", "note": "(stereo not drawn)", "Percent Effect": 8.79},
      {"smiles": "CCn1ccnc1CNCC1CCCN1c1cc(NC)ncn1", "note": "(stereo not drawn)", "Percent Effect": 4.5},
      {"smiles": "Cc1[nH]c2ccccc2c1-c1ccnc(NCCN2CCOCC2)n1", "Percent Effect": 14.8},
      {"smiles": "COc1cc(S(=O)(=O)N2CCCc3ccccc32)cc(C(=O)O)c1OC", "Percent Effect": 7.38},
      {"smiles": "CN(C)C[C@H]1OC[C@@H]2CCN(S(=O)(=O)c3cccs3)C[C@@H]21", "Percent Effect": 2.56},
      {"smiles": "COc1ccc(OC)c(C2CCN(Cc3nc(C)n4ccccc34)C2)c1", "note": "(stereo not drawn)", "Percent Effect": 17.8},
      {"smiles": "Cc1cccc(C(=O)N2C[C@@H](OCc3cccnc3)[C@H]3OCCC[C@@H]32)n1", "Percent Effect": 21.6},
      {"smiles": "Cc1ccc(Cl)cc1N1CCC(CNC(=O)CCn2ccnn2)C1", "note": "(stereo not drawn)", "Percent Effect": 15.8},
      {"smiles": "CC(C(=O)N1CCCC1)N1CCC(c2nccn2CC2CCC2)CC1", "note": "(stereo not drawn)", "Percent Effect": 1.71},
      {"smiles": "O=C(CSc1ccc(F)c(F)c1)NS(=O)(=O)c1ccc2c(c1)OCCO2", "Percent Effect": 3.16},
      {"smiles": "CCCc1cc(C(=O)N2CCOC(c3nc(-c4cccs4)no3)C2)no1", "note": "(stereo not drawn)", "Percent Effect": 7.55},
      {"smiles": "O=C(Nc1ccccc1)C1=CC2(CCNCC2)c2ccccc21", "Percent Effect": 13.5},
      {"smiles": "CCCn1nc2c(cc1=O)CN(CC(=O)Nc1ccncc1)CC2", "Percent Effect": 17.2},
      {"smiles": "c1ccc(CNC2CCc3ncnn3C2)nc1", "note": "(stereo not drawn)", "Percent Effect": 21.1},
      {"smiles": "Cc1n[nH]c(=O)c2c(NC(=O)CN3CCCC(C(F)(F)F)C3)oc(C)c12", "note": "(stereo not drawn)", "Percent Effect": 17.7},
      {"smiles": "CCn1c(C)cc(C(=O)N2CCCC(n3nc(C)nc3C)C2)c1C", "note": "(stereo not drawn)", "Percent Effect": 4.35},
      {"smiles": "N#Cc1ccccc1OCCN1CCn2c(nnc2C2CC2)C1", "Percent Effect": 5.85},
      {"smiles": "O=C(NCCC1=CCCCC1)C1CCN(c2ccc3nncn3n2)CC1", "Percent Effect": 11.1},
      {"smiles": "c1ccc(-c2cnc(CNC3CCCN(c4cccnn4)C3)o2)cc1", "note": "(stereo not drawn)", "Percent Effect": 0.0853},
      {"smiles": "COc1ccc(C(=O)N2CC[C@H](CO)[C@H](O)C2)c(C)c1", "Percent Effect": 10.1}
    ]}
  ]
}
